# Reference: PubChem BioAssay (NCATS)
# Records with an inconclusive call do not appear. Values without a mark were called inactive. Active and inactive are the calls of the source. Calls follow the shape of the dose curve; as a rule, active = well fitted inhibition curve with a large enough effect; inconclusive = small, poorly fitted or top-dose-only effect; inactive = no such curve, though single readings can be large or run the other way.
# System: Zika virus NS2B-NS3 protease (linked construct)
# Test: Primary screen NINDS Rhodamine qHTS for Zika virus inhibitors (AID 1347160); also: nearly all actives have a fitted effect of over 55% in size
# Conditions: purified NS2B-NS3 protease, Rhodamine110 substrate fluorescence; series mostly up to 57.1 µM; activity change, negative = inhibition: at the top concentration
# Outline: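 Aprotinin served as in-plate control. Conditions: 25 nM linked NS2B-NS3, pH 8.0 Tris buffer, titrated compounds, 15 min preincubation and 15 min reaction with 1.5 microM Rhod110 substrate at room temperature.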
# % is scaled to controls: 0 for no effect and ±100 for the full control effect.
Structure (SMILES),"activity change, negative = inhibition",outcome
C[C@@H](Nc1ncnc2[nH]c(-c3ccc(O)cc3)cc12)c1ccccc1,17.4%,–
C=C1CCN([C@H](C)[C@](O)(Cn2cncn2)c2ccc(F)cc2F)CC1,23.8%,–
COc1ccncc1C(=O)NC(=O)Nc1ccc(-c2ccccc2)c(C(F)(F)F)c1,4.26%,–
CC1=CC2/C=C(\C)CCC3OC(C)(C)OC3CCC(=O)C23C(=O)NC(CC(C)C)C3C1C (stereo not given),-14.5% [at 33.1 µM],–
CC(C)c1cc(-c2ccc(F)c3ccccc23)nc(N)n1,12.7%,–
Clc1ccc(Nc2nc3ccccc3c3nc(C4CCCCC4)[nH]c23)cc1Cl,–,inactive
O=C(COc1ccc2ccccc2c1Br)Nc1cccnc1,24.3%,–
C=C1/C(=C/C=C2\CCC[C@@]3(C)C2CCC3[C@H](C)/C=C/[C@@H](O)C2CC2)C[C@@H](O)C[C@@H]1O (stereo not given in full),24.6%,–
Cc1ccc(-c2ncc[nH]2)cc1NC(=O)c1ccc(OCc2ccccn2)cc1,–,inactive
COc1cc2c(cc1OC(C)C)[C@H](c1ccc(Cl)cc1)N(c1ccc(N(C)CC3CCC(N4CCN(C)C(=O)C4)CC3)cc1)C(=O)C2 (stereo not given in full),16.4%,–
C=C1C(=O)OC2CC(C)C(CCC(C)O)=CCC12 (stereo not given),4.83%,–
COc1cc(F)c(C(C)C)cc1-c1ccc(C(F)(F)F)cc1CN1C(=O)OC(c2cc(C(F)(F)F)cc(C(F)(F)F)c2)C1C (stereo not given),-8.06%,–
Cc1cccc(N2CCN(C(=O)c3cc(S(=O)(=O)N(C)C)ccc3N3CCCC3)CC2)c1C,1.33%,–
CCCOc1ccc(CCc2nc3cc(-c4c(C)noc4C)ccc3n2CCN2CCOCC2)cc1,–,inactive
COc1cc(C(N)=O)nc(-c2ccccn2)c1O,–,inactive
